sEH act – activators of human soluble epoxide hydrolase | AID 717 | 0.04% of 91,000 active | activation, % at 2 µM | P34913 | purified human sEH enzymatic activity, activator screen; in the data active means activation above about 37%
Target sequence (P34913 whole entry, looked up): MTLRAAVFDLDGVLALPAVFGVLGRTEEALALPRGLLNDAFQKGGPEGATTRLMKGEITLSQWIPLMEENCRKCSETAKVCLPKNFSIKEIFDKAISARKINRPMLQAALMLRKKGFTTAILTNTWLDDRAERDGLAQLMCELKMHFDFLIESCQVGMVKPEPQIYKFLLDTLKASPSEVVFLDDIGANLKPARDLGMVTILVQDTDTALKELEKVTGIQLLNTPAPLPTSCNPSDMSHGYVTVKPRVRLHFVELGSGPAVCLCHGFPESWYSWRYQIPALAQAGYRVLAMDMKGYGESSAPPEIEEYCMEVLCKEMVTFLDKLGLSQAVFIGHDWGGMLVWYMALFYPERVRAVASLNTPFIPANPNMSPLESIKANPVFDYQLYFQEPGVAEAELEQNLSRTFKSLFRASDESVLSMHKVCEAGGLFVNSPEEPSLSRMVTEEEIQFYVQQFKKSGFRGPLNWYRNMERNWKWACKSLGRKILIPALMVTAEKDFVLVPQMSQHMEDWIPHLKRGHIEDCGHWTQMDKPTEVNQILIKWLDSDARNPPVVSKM
CYP2C19 act – activators of human cytochrome P450 2C19. AID 1025. P33261. recombinant CYP2C19, luciferin-H EGE luminescence; stronger effect = higher value; 0 = fully inhibited enzyme, 1 = untreated enzyme. activation factor at 5 µM. 96,000 tested, under 10 active;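 active means activation factor of at least 2 at 5 µM in the primary screen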
CYP2C9 inh – inhibitors of human CYP2C9; AID 777; 20% of 96,000 active; inhibition, % at 5 µM; CYP2C9 Supersomes, luciferin-H conversion, luminescence; P11712;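 active means blocking of liver enzyme CYP2C9 beyond about 50% at 5 µM, limit read from the data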
sEH inh – blocks human soluble epoxide hydrolase activity; P34913; recombinant human sEH enzymatic activity assay; inhibition, % at 2 µM; 0.34% of 91,000 active; AID 707; in the data active means inhibition above about 80%
CYP2C19 inhib – inhibitors of human CYP2C19; 21% of 96,000 active; inhibition, % at 5 µM; CYP2C19 Supersomes, luciferin-H EGE luminescence, 30 min; AID 778;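 active means CYP2C19 inhibition above a set limit at 5 µM in the primary screen, cut at about 50% in these data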
CYP2C9 act – CYP2C9 (human) activation. recombinant CYP2C9, luciferin-H conversion, luminescence; stronger effect = higher value; factor 1 = untreated enzyme, 0 = blocked. activation factor at 5 µM. P11712. 1.4% of 96,000 active;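 active means activation factor of 2 or more for CYP2C9 at a 5 µM dose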
Hits are given with their value. An excerpt weighted towards active compounds, which were near 27% of everything screened.

For CCN(CC)S(=O)(=O)c1ccc(S(=O)(=O)Nc2cc3c(cc2C(C)=O)OCO3)cc1 the results were sEH act inactive, CYP2C19 act inactive, CYP2C9 inh 97, sEH inh inactive, CYP2C19 inhib 52 and CYP2C9 act inactive.
COc1ccc(OC)c(C2=NO[C@@H]3C(=O)N(c4cc(Cl)ccc4OC)C(=O)[C@H]23)c1 was read as sEH act inactive, CYP2C19 act inactive, CYP2C9 inh inactive, sEH inh inactive, CYP2C19 inhib 62 and CYP2C9 act inactive.
O=C(O)C1CCCCC1C(=O)Nc1cccc(Cl)c1Cl (stereo unspecified) was read as sEH act inactive, CYP2C19 act inactive, CYP2C9 inh inactive, sEH inh inactive, CYP2C19 inhib inactive and CYP2C9 act inactive.
Cc1sc2ncnc(SCC#N)c2c1C was read as CYP2C19 act inactive, CYP2C9 inh inactive, CYP2C19 inhib inactive and CYP2C9 act inactive.
Screening CC(C)CCn1cnc2c([nH]c3cccc(Cl)c32)c1=O returned sEH act inactive, CYP2C19 act inactive, CYP2C9 inh 50, sEH inh inactive, CYP2C19 inhib inactive and CYP2C9 act inactive.
`COC(=O)c1cccc(-n2nnnc2SCC(=O)Nc2nc3c(s2)CCCC3)c1` gave CYP2C19 act inactive, CYP2C9 inh inactive, CYP2C19 inhib 53.2 and CYP2C9 act inactive.
`CCOC(=O)c1c(C)c(C(=O)Nc2cc(OC)ccc2OC)c(C)n1CC` gave CYP2C19 act inactive, CYP2C9 inh inactive, CYP2C19 inhib 61 and CYP2C9 act inactive.
O=C(CN(C1CCCCC1)C1CCCCC1)N1CCc2ccccc2C1 was read as sEH act inactive, CYP2C19 act inactive, CYP2C9 inh 65.2, sEH inh inactive, CYP2C19 inhib 75.7 and CYP2C9 act inactive.
`COc1ccccc1Oc1ccc(S(=O)(=O)NCc2ccccn2)cc1` gave sEH act inactive, CYP2C19 act inactive, CYP2C9 inh inactive, sEH inh inactive, CYP2C19 inhib inactive and CYP2C9 act inactive.
`c1ccc(C(Cc2nc(-c3ccncc3)no2)c2ccccc2)cc1` gave sEH act inactive, CYP2C19 act inactive, CYP2C9 inh 90, sEH inh inactive, CYP2C19 inhib 98 and CYP2C9 act inactive.
`COc1nc(-c2ccccc2)ccc1-c1noc(COc2ccccc2)n1` gave sEH act inactive, CYP2C19 act inactive, CYP2C9 inh inactive, sEH inh inactive, CYP2C19 inhib inactive and CYP2C9 act inactive.
O=c1c2ccccc2sn1-c1cc(S(=O)(=O)N2CCOCC2)ccc1N1CCCC1 was read as sEH act inactive, CYP2C19 act inactive, CYP2C9 inh 79, sEH inh inactive, CYP2C19 inhib inactive and CYP2C9 act inactive.
Screening O=C(O)C1CCCCC1C(=O)Nc1ccc(F)cc1F (stereo unspecified) returned sEH act inactive, CYP2C19 act inactive, CYP2C9 inh inactive, sEH inh inactive, CYP2C19 inhib inactive and CYP2C9 act inactive.
COc1ccccc1NC(=O)C1CCCN(S(=O)(=O)c2cccc3nsnc23)C1 (stereo unspecified) was read as sEH act inactive, CYP2C19 act inactive, CYP2C9 inh 71, sEH inh inactive, CYP2C19 inhib 72 and CYP2C9 act inactive.
For COc1cccc(/C(O)=C2\C(=O)C(=O)N(c3ccccn3)C2c2cccc(OC)c2OC)c1 (stereo unspecified) the results were sEH act inactive, CYP2C19 act inactive, CYP2C9 inh inactive, sEH inh inactive, CYP2C19 inhib inactive and CYP2C9 act inactive.
Screening COc1ccc(NC(=O)c2ccco2)c(NC(=O)Cc2cccs2)c1 returned sEH act inactive, CYP2C19 act inactive, CYP2C9 inh inactive, sEH inh inactive, CYP2C19 inhib inactive and CYP2C9 act inactive.
Screening Cc1cc(C(=O)OCC(=O)c2ccc(Br)s2)no1 returned sEH act inactive, CYP2C19 act inactive, CYP2C9 inh 66, sEH inh inactive, CYP2C19 inhib inactive and CYP2C9 act inactive.
CCOc1ccc(N(CC(=O)Nc2ccccc2C(=O)NCc2ccco2)S(C)(=O)=O)cc1 was read as sEH act inactive, CYP2C19 act inactive, CYP2C9 inh 70, sEH inh inactive, CYP2C19 inhib inactive and CYP2C9 act inactive.
Screening COc1ccc(N2CCC(CNC(=O)Nc3ccccc3)C2)cc1 (stereo unspecified) returned sEH act inactive, CYP2C19 act inactive, CYP2C9 inh inactive, sEH inh inactive, CYP2C19 inhib 60 and CYP2C9 act inactive.
`Cc1nc2nc(SCC(=O)NCc3ccco3)nn2c(C)c1Cc1c(F)cccc1Cl` gave CYP2C19 act inactive, CYP2C9 inh 88.5, CYP2C19 inhib inactive and CYP2C9 act inactive.
`CCCCNCc1cc(Br)c(OCc2cccs2)c(OC)c1` gave sEH act inactive, CYP2C19 act inactive, CYP2C9 inh inactive, sEH inh inactive, CYP2C19 inhib 65 and CYP2C9 act inactive.
For CC1=C(C#N)CCC(=O)N1Cc1ccc(C)cc1 the results were sEH act inactive, CYP2C19 act inactive, CYP2C9 inh inactive, sEH inh inactive, CYP2C19 inhib 60.8 and CYP2C9 act inactive.
Screening CCOC(=O)Cn1c(=O)oc2cc(S(=O)(=O)NC(C)c3ccccc3)ccc21 (stereo unspecified) returned sEH act inactive, CYP2C19 act inactive, CYP2C9 inh 50.7, sEH inh inactive, CYP2C19 inhib 78.5 and CYP2C9 act inactive.
For Cc1coc(NC(=O)CSc2nc(-c3ccncc3)cc(C(F)(F)F)c2C#N)n1 the results were sEH act inactive, CYP2C19 act inactive, CYP2C9 inh inactive, sEH inh inactive, CYP2C19 inhib inactive and CYP2C9 act inactive.
COc1ccnc(Oc2ccccc2)c1C#N was read as sEH act inactive, CYP2C19 act inactive, CYP2C9 inh inactive, sEH inh inactive, CYP2C19 inhib inactive and CYP2C9 act inactive.
`FC(F)(F)c1nnc(-c2ccccc2)nc1Sc1ccc(Cl)cc1` gave sEH act inactive, CYP2C19 act inactive, CYP2C9 inh inactive, sEH inh inactive, CYP2C19 inhib inactive and CYP2C9 act inactive.
For Cc1cc(=O)[nH]c(SCC(=O)Nc2ccc(S(=O)(=O)N3CCCCC3)cc2)n1 the results were sEH act inactive, CYP2C19 act inactive, CYP2C9 inh 79.8, sEH inh inactive, CYP2C19 inhib inactive and CYP2C9 act inactive.
Screening Cc1nc(N)sc1-c1csc(Nc2ccccc2)n1 returned sEH act inactive, CYP2C19 act inactive, CYP2C9 inh 83.1, sEH inh inactive, CYP2C19 inhib 85.0 and CYP2C9 act inactive.
Screening Cc1nc(N)sc1N=Nc1ccc(F)cc1 returned sEH act inactive, CYP2C19 act inactive, CYP2C9 inh inactive, sEH inh inactive, CYP2C19 inhib inactive and CYP2C9 act inactive.
For O=C(Nc1cccc(Cl)c1)O/N=C\c1ccncc1 the results were sEH act inactive, CYP2C19 act inactive, CYP2C9 inh 89.9, sEH inh inactive, CYP2C19 inhib 88.6 and CYP2C9 act inactive.

Screens (PubChem BioAssay)
